Consider 5 molecules from PubChem BioAssay.

In assay [1] the test system is Human papillomavirus type 1a protein E7 (residues 44-93). In words: small molecules binding HPV E7 44-93 – biochemical, small-molecule microarray, residues 44-93, 635 nm fluorescence, primary screen (AID 1108).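 Further: E7 fragment applied at 1 µg/mL in TBST for 1 h at 4 C; score combines spot fluorescence with its signal to noise ratio.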 Particulars: fluorescence 635 nm, higher = more signal.
A short description of assay [2]: hepatitis C replication reporter changes, two-sided – Huh7 cells, luciferase reporter, HCV replication inhibitor project, primary screen (AID 1109).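 Further: huh7 hepatoma cells harbouring a luciferase neomycin HCV replicon reporter; luciferase luminescence as measure of HCV replicon replication; test concentration not given here.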 The note with it: Huh7 HCV replicon luciferase reporter, 48 h; higher = more signal.
The target of assay [3] is Left-right determination factor 2 (Homo sapiens) (UniProt O00292). Put plainly: small molecules binding LEFTY2 protein – biochemical, small-molecule microarray, 635 nm fluorescence scan, primary screen (AID 1110). The note with it: higher = more signal.
In assay [4] the target is Calmodulin-1 (Homo sapiens) (UniProt P0DP23). Put plainly: small molecules binding calmodulin-1 with EGTA – biochemical, small-molecule microarray, Cy5-labelled CALM1, profiling panel (AID 1111).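 Further: labelled calmodulin applied in Tris saline Tween buffer holding calcium plus EGTA and DTT.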 Particulars: Cy5-CALM1 binding fluorescence, higher = more signal.
Assay [5] has the same target. In words: small molecules binding Ca-loaded calmodulin-1 – biochemical, small-molecule microarray, Cy5-labelled CALM1, plus calcium, artefact control for SMM control-protein annotation, profiling panel (AID 1112).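 Further: score merges spot fluorescence with signal to noise from triplicate slides.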 Particulars: Cy5-CALM1 binding fluorescence, higher = more signal.
A short description of assay [6]: probe aWnt5a binding to arrayed compounds – biochemical, biotinylated probe, 635/667 nm fluorescence, primary screen (AID 1113).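 Further: score merges 667 nm fluorescence intensity with signal-to-noise per printed feature.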 The note with it: small-molecule microarray, higher = more signal.
Assay [7] can be described thus: probe aShh binding to arrayed compounds – biochemical, biotinylated probe, 635/667 nm fluorescence, primary screen (AID 1114).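 Further: probe is biotin-labelled aShh protein from a stem cell growth factor screen; measures binding of labelled protein to compounds printed on the slide; score merges feature fluorescence at 667 nm with signal-to-noise.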 The note with it: small-molecule microarray, higher = more signal.
Assay [8] in a line: probe aNog binding to arrayed compounds – biochemical, biotinylated probe, 635/667 nm fluorescence, primary screen (AID 1115).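 Further: probe is biotinylated aNog protein used at 0.15 µg/mL for 1 h at 4 C; z-score combines 667 nm fluorescence of each spot with its signal to noise.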 Particulars: small-molecule microarray, higher = more signal.
Assay [9] addresses Torsin-1A-interacting protein 1 (Homo sapiens) (UniProt Q5JTV8). In words: compound microarray binding of lysate hLAP1 – cell lysate, small-molecule microarray, COS7 lysate, 635/667 nm fluorescence, primary screen (AID 1116). Particulars: 635 nm fluorescence, higher = more signal.
Assay [10] has as its target Alpha-bungarotoxin (Bungarus multicinctus) (UniProt P60615). Put plainly: compounds binding labelled alpha-BTX control protein – biochemical, small-molecule microarray, Alexa647 label, 635/667 nm fluorescence, artefact control for SMM control protein annotation, profiling panel (AID 1117). The note with it: alpha-BTX-A647 binding fluorescence, higher = more signal.
Assay [11] deals with Albumin (Bos taurus) (UniProt P02769). In words: compounds binding labelled BSA control protein – biochemical, small-molecule microarray, Alexa647 label, 635/667 nm fluorescence, artefact control for SMM control protein annotation, profiling panel (AID 1118).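 Further: score merges 667 nm emission intensity and signal-to-noise per printed compound spot.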 The note with it: BSA-A647 binding, fluorescence 635 nm, higher = more signal.
A short description of assay [12]: probe aXIP binding to arrayed compounds – biochemical, NeuroSMM set, 635/667 nm fluorescence, primary screen (AID 1119).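 Further: probe is the protein aXip251-270 applied at 1 µg/mL to compound-printed slides; binding of probe to printed compounds measured as 667 nm fluorescence plus signal to noise.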 The note with it: small-molecule microarray, higher = more signal, called active from +8 up or from −8 down.
The nature of assay [13]: probe aNOTCH3 binding on compound microarray – biochemical, small-molecule microarray, 635/667 nm fluorescence, primary screen (AID 1120).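 Further: probe is a biotin-tagged antibody raised against NOTCH3 rather than NOTCH3 protein; score merges spot fluorescence near 667 nm with spot signal to noise.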 Particulars: higher = more signal.
Assay [14] is described as follows: probe aNOTCH2 binding on compound microarray – biochemical, small-molecule microarray, 635/667 nm fluorescence, primary screen (AID 1121).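 Further: score merges feature fluorescence read at 667 nm with its signal to noise.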 Particulars: higher = more signal.
Assay [15] concerns the target Carbonic anhydrase 2 (Homo sapiens) (UniProt P00918). Put plainly: compounds binding carbonic anhydrase 2 – biochemical, small-molecule microarray, Alexa647-labelled CAII, profiling panel (AID 1122). Particulars: CAII-A647 binding fluorescence, higher = more signal.
A short description of assay [16]: COS7 lysate on small-molecule microarray, probe aHis, 635 nm (AID 1123).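 Further: z-score combines 667nm fluorescence intensity with signal-to-noise per printed compound spot.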 Particulars: COS7 cell lysate, fluorescence, higher = more signal.
A short description of assay [17]: probe aLAP1 signal on lysate-treated microarray – cell lysate, small-molecule microarray, COS7 lysate, primary screen (AID 1124).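 Further: lysate comes from COS7 cells expressing LAP1 and is applied at 0.3 µg/mL; score merges spot fluorescence near 667 nm with signal-to-noise over triplicate slides.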 Particulars: probe aLAP1, fluorescence, higher = more signal.
The test system of assay [18] is Sam68 (KHDRBS1). In words: compounds binding KHDRBS1 protein – biochemical, small-molecule microarray, 635 nm fluorescence, primary screen (AID 1125).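 Further: score merges 667 nm channel intensity with signal to noise over triplicate slides.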 The note with it: higher = more signal.
Assay [19] concerns Chordin-like protein 2 (CHRDL2). Put plainly: compounds binding chordin-like 2 – biochemical, small-molecule microarray, 635 nm fluorescence, primary screen (AID 1126).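 Further: printed compound slides probed with Chrdl2 protein at 4 µg/mL for 1 h at 4 C; score merges 667 nm emission intensity with signal to noise over three replicate slides.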 The note with it: fluorescence 635 nm, higher = more signal.
For assay [20], the target named is Concanavalin-A (Canavalia ensiformis) (UniProt P02866). Put plainly: compounds binding concanavalin A lectin – biochemical, small-molecule microarray, Alexa647 label, 635 nm, artefact control for SMM control protein annotation, primary screen (AID 1127).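 Further: z combines 667 nm emission intensity with signal-to-noise across three replicate slides.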 Particulars: ConA-A647 binding fluorescence, higher = more signal.

Structures are written as SMILES. Activity calls are given as the source filed them.

Sequence of Albumin (Bos taurus) (P02769 whole entry, looked up): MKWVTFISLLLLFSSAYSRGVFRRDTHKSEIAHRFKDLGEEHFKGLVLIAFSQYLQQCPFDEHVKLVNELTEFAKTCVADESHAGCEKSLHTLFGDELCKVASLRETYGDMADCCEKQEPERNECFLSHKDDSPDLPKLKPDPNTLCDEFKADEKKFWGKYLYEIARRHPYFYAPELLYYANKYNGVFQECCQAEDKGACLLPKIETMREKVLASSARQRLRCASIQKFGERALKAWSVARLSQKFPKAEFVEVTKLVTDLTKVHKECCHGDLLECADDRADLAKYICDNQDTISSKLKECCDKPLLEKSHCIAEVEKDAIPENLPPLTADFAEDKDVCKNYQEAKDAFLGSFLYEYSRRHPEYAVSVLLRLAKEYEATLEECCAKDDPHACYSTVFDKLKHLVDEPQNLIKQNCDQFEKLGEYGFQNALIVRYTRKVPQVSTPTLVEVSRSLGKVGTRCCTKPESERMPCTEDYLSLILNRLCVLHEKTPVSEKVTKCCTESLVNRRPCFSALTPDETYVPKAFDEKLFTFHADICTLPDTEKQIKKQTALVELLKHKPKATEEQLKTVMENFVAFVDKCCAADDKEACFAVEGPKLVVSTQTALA
Sequence of Torsin-1A-interacting protein 1 (Homo sapiens) (Q5JTV8 whole entry, looked up): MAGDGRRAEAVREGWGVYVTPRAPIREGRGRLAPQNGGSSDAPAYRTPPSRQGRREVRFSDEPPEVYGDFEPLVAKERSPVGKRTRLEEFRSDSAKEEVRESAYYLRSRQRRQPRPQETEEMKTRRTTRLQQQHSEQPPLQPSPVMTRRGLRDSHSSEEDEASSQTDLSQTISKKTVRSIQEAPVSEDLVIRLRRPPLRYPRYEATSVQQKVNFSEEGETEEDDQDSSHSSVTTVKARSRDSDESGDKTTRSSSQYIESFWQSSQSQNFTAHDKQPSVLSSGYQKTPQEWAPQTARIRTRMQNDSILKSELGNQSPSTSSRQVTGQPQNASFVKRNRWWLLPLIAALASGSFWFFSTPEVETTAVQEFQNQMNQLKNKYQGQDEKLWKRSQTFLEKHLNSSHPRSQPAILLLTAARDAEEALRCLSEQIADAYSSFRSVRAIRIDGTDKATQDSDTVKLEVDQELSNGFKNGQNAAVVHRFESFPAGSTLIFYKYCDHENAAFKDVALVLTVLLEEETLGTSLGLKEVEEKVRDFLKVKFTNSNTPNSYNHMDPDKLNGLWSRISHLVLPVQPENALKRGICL
Sequence of Alpha-bungarotoxin (Bungarus multicinctus) (P60615 whole entry, looked up): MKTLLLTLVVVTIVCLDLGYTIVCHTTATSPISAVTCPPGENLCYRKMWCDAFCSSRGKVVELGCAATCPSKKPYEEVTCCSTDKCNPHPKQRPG
Sequence of Concanavalin-A (Canavalia ensiformis) (P02866 whole entry, looked up): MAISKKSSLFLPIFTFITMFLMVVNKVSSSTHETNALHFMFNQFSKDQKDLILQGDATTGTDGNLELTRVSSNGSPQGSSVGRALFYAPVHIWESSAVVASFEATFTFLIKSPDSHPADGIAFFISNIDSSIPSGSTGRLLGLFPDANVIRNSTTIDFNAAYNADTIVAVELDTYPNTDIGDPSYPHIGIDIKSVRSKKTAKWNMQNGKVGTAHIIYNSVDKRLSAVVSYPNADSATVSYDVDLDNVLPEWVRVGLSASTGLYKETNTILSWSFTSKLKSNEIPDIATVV
Sequence of Left-right determination factor 2 (Homo sapiens) (O00292 whole entry, looked up): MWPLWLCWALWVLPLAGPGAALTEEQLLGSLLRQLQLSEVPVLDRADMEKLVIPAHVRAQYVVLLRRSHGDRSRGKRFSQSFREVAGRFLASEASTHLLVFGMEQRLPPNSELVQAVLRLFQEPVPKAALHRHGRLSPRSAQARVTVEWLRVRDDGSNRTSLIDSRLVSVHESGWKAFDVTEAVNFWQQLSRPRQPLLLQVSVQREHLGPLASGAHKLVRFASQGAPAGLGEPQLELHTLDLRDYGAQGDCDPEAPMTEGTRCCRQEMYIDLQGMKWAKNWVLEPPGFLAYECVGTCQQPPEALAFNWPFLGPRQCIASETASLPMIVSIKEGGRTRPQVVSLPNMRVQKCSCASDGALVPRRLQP

As to `CCN1C(=O)[C@H]2[C@H]3[C@H](O)[C@H](O)CC(=NO[C@@H]4O[C@H](CO)[C@@H](O)[C@H](O)[C@H]4O)[C@H]3CC[C@H]2C1=O`, the composite z-score is 0.442 in assay [1]; 0.486 in assay [3]; -0.354 in assay [4]; -1.04 in [5]; -0.0529 in [6]; 0.204 in [7]. The composite z-score in assay [8] was 0.117; in assay [9] it was 0.196; in [10], 0.497; in assay [11] it was -0.0203; in [13], -0.0783; in assay [14] it was -0.148. For the same molecule, the composite z-score was -0.0497 in assay [15]; -0.0296 in assay [16]; 0.212 in assay [17]; -0.305 in [18]; 0.43 in [19]; 0.634 in [20]. In addition, in assay [2], the z-score is 1.2. The composite Z-score in assay [12] was 0.121 (inactive).
With `CC(CCN1CCCCc2nc(C)c(C)cc21)=NOC[C@@H](O)[C@H]1O[C@@H]2OC(C)(C)O[C@@H]2[C@H]1O`, the composite z-score in assay [1] is -0.902; in [3], 1.39; in assay [4], -0.554; in [5], -1.3; in assay [6], -0.124; in assay [7], -0.0626. The composite z-score is 0.0254 in [8]; -0.219 in assay [9]; 0.969 in assay [10]; 0.814 in assay [11]; -0.0363 in assay [13]; -0.166 in assay [14]. Further, the composite z-score was -0.378 in assay [15]; -0.461 in assay [16]; -0.258 in assay [17]; 0.0948 in assay [18]; 1.16 in assay [19]; -0.0142 in assay [20]. In addition, in assay [2], the z-score was determined as 0.0388. In addition, the composite Z-score in [12] was -0.379 (inactive).
`COC(=O)[C@H](Cc1ccccc1)NC(=O)[C@@H](C)CO`: the composite z-score in assay [1] was -0.0054; in assay [3], 0.597; in assay [4], -0.597; in assay [5] it was -0.32; in assay [6], -0.034; in [7], 0.214. Besides, the composite z-score was 0.376 in assay [8]; 0.763 in assay [9]; 0.0296 in assay [10]; 0.317 in assay [11]; 0.226 in assay [13]; -0.181 in assay [14]. The composite z-score in [15] was 0.465; in assay [16], 0.207; in assay [17], 0.143; in assay [18], 0.48; in [19], 0.501; in assay [20], -1.01. Also, the z-score in assay [2] is -0.499. For the same molecule, the composite Z-score in assay [12] is 0.047 (inactive).
For the molecule `O=C1[C@H]2[C@H]3[C@H](O)[C@H](O)CC(=NO[C@@H]4O[C@H](CO)[C@@H](O)[C@H](O)[C@H]4O)[C@@H]3CC[C@H]2C(=O)N1C[C@@H]1CCCO1`, the composite z-score in assay [1] was 1.3; in assay [3] it was 0.495; in assay [4] it was -0.158; in [5] it was -0.572; in [6], -0.28; in assay [7] it was -0.0769. Besides, the composite z-score in assay [8] is -0.238; in [9], -0.0974; in [10] it was -0.103; in assay [11] it was 0.587; in assay [13], -0.243; in [14] it was -0.131. Also, the composite z-score in [15] was 0.212; in assay [16] it was 0.146; in [17], -0.136; in assay [18] it was 1.1; in assay [19] it was 0.183; in [20], 0.51. For the same molecule, the z-score in assay [2] is -0.682. In assay [12], the composite Z-score was -0.258 (inactive).
Take `CC(C)[C@@H](OCc1ccccc1)[C@H](C)CON=C1[C@H]2CCn3c(=O)n(-c4ccccc4)c(=O)n3[C@H]2[C@H](O)[C@@H]2O[C@H]12`: the composite z-score in [1] was 0.416; in assay [3] it was 0.677; in [4], -0.404; in assay [5], -0.366; in assay [6], -0.147; in assay [7], -0.134. Besides, the composite z-score in assay [8] is -0.124; in assay [9], -0.005; in [10], 0.251; in assay [11] it was 0.667; in assay [13], -0.0072; in [14], -0.0527. For the same molecule, the composite z-score in [15] is -0.0291; in assay [16] it was 0.476; in assay [17], -0.219; in assay [18], 0.593; in assay [19], 0.427; in assay [20] it was -0.0949. Besides, the z-score in assay [2] is -4.23. Moreover, in [12], the composite Z-score is 0.382 (inactive).
